Records with an inconclusive call do not appear. Active and inactive are the calls of the source. Unless noted, the call rests on the fitted dose curve; in most records, active means well fitted curve in the direction sought with a large enough effect; inconclusive means small, poorly fitted or top-dose-only effect, or another doubt; inactive means no such curve, though single readings can be large; an effect the other way counts as inactive or inconclusive.
What was measured:
[1] = qHTS drug screen for cell cycle checkpoint inhibitors in PARPi-resistant BRCA-mutant ovarian cancer cell lines. (AID 1963452; calls by dose curve); conditions: PEO1/OlaR viability, CellTiter-Glo luminescence, 96 h, stronger effect = lower value
Outline: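 PEO1, PEO4 and PEO1/OlaR ovarian cancer cells, 600 per well, exposed 96 h at 37C to a dilution series. Viability read by CellTiter-Glo luminescence, normalized to DMSO and empty wells; activity summarized as Z-AUC.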

[2] = qHTS profiling for inhibitors of Plasmodium falciparum proliferation (AID 504749); further: nearly all actives have a fitted effect of over 60% in size; further: potency means the concentration at half of the fitted maximal effect; conditions: P. falciparum in erythrocytes, SYBR Green DNA, 72 h; series mostly up to 28.7 µM
Outline: (§1)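 Quantitative HTS: compounds pinned into medium, infected erythrocytes added (0.3% parasitemia, 2.5% hematocrit), 72 h culture at 37 C under 5% CO2. Saponin/Triton lysis with SYBR Green I, overnight RT, then fluorescence read.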

3D7 = experiment: as above; conditions: P. falciparum in erythrocytes, SYBR Green DNA, 72 h; series mostly up to 28.7 µM
Outline: as §1

AA1029 = experiment: as above; conditions: P. falciparum in erythrocytes, SYBR Green DNA, 72 h; series mostly up to 28.7 µM
Outline: as §1

AS120 = experiment: as above; conditions: P. falciparum in erythrocytes, SYBR Green DNA, 72 h; series mostly up to 28.7 µM
Outline: as §1

ATS189 = experiment: as above; conditions: P. falciparum in erythrocytes, SYBR Green DNA, 72 h; series mostly up to 28.7 µM
Outline: as §1

ATS95 = experiment: as above; conditions: P. falciparum in erythrocytes, SYBR Green DNA, 72 h; series mostly up to 28.7 µM
Outline: as §1

C2A = experiment: as above; conditions: P. falciparum in erythrocytes, SYBR Green DNA, 72 h; series mostly up to 28.7 µM
Outline: as §1

7G8 = experiment: as above; conditions: P. falciparum in erythrocytes, SYBR Green DNA, 72 h; series mostly up to 28.7 µM
Outline: as §1

[3] = target: Cytochrome P450 3A4 (Homo sapiens) (UniProt P08684); experiment: qHTS for inhibitors of CYP3A4 against the NCATS DSHEA and TCM libraries (AID 1919971); conditions: recombinant CYP3A4 enzyme activity, luminescence qHTS; series mostly up to 34.1 µM;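 further: on the % scale 0 is the no-effect control and ±100 the full control effect; inhibition lowers luminescence from luciferin made by CYP3A4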
Outline: (§2)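 Concentration-response screening with isoform-matched pro-luciferin substrates. The CYP reaction was initiated by NADPH regenerating solution and ran 30-45 min in darkness at room temperature.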

[4] = target: Cytochrome P450 2D6 (Homo sapiens) (UniProt P10635); experiment: qHTS for inhibitors of CYP2D6 against the NCATS DSHEA and TCM libraries (AID 1919972); conditions: CYP2D6 enzymatic inhibition, luminescence qHTS; series mostly up to 34.1 µM; further: on the % scale 0 is the no-effect control and ±100 the full control effect
Outline: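 CYP2D6 enzyme with pro-luciferin substrate in manufacturer buffer (typically 100 mM KPO4), preincubated 15 min RT with substances (most at 19.5 nM upward); NADPH regeneration system (1x) started 30–45 min RT reaction; P450-Glo luminescence read after 30 min; quinidine as intraplate control.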

[5] = target: Cytochrome P450 2C9 (Homo sapiens) (UniProt P11712); experiment: qHTS for inhibitors of CYP2C9 against the NCATS DSHEA and TCM libraries (AID 1919973); conditions: recombinant CYP2C9 enzyme activity, luminescence; series mostly up to 34.1 µM;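 further: luminogenic pro-luciferin CYP2C9 substrate turned into luciferin with NADPH regeneration; on the % scale 0 is the no-effect control and ±100 the full control effect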
Outline: as §2

[6] = target: Cytochrome P450 2C19 (Homo sapiens) (UniProt P33261); experiment: qHTS for inhibitors of CYP2C19 against the NCATS DSHEA and TCM libraries (AID 1919974); conditions: CYP2C19 enzyme inhibition, luminescence qHTS; series mostly up to 34.1 µM;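 further: luminescence from luciferin released by CYP2C19 oxidation of a pro-luciferin substrate; on the % scale 0 is the no-effect control and ±100 the full control effect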
Outline: as §2

[7] = KB-3-1 P-gp reporter qHTS against the NCATS DSHEA and TCM libraries (AID 1919975); conditions: KB-3-1 parental cells, CellTiter-Glo luminescence viability, 72 h; series mostly up to 26.1 µM; further: 0% is about no effect
Outline: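 Cell viability by CellTiter-Glo luminescence following ~72 h compound exposure (concentration-response). Uses parental, non-P-gp-overexpressing KB-3-1 line, 500 cells/well in DMEM/10% FBS, attached ~4 h before dosing.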

[8] = target: Cytochrome P450 1A2 (Homo sapiens) (UniProt P05177); experiment: qHTS for inhibitors of CYPIA2 against the NCATS DSHEA and TCM libraries (AID 1919976); conditions: recombinant CYP1A2 enzyme activity, luminescence; series mostly up to 37 µM;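 further: light from luciferin formed by CYP1A2 from a pro-luciferin substrate; on the % scale 0 is the no-effect control and ±100 the full control effect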
Outline: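 Enzyme and pro-luciferin substrate, or substrate alone as no-enzyme background, are pre-incubated with test samples for 15 min at room temperature. NADPH regeneration system (1x final) initiates a 30-45 min dark reaction; luciferase detection reagent follows before luminescence reading.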

[9] = qHTS Counterscreen for compound interference against the NCATS DSHEA and TCM libraries (AID 1919978); conditions: firefly luciferase detection reagent interference, luminescence;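 further: compounds preincubated with 1 µM D-luciferin or buffer before detection reagent; % of control where 0% means no effect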
Outline: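 With 1 uM D-luciferin or phosphate buffer only, compounds at final 19.5 nM–39.8 uM were incubated for 15 min at room temperature. Luciferase detection reagent was then added, and luminescence was measured after a further 30 min at room temperature.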

[10] = Dual reporter qHTS for agonist of Pregnane X Receptor (hPXR) against the NCATS DSHEA and TCM libraries: Fluorescence readout (AID 1920058); conditions: PXR dual reporter cells; series mostly up to 40 µM; further: 0% is about no effect
Outline: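 Cells were plated at 2000 per well and allowed to attach for 5 h. Test substances were pinned in and incubated roughly 24 h. CellTiter-Fluor was then added and fluorescence measured after 1 h.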

[11] = target: Nuclear receptor subfamily 1 group I member 2 (Homo sapiens) (UniProt O75469); experiment: Dual reporter qHTS for agonist of Pregnane X Receptor (hPXR) against the NCATS DSHEA and TCM libraries: Luminescence readout (AID 1920059); conditions: hPXR dual reporter cells, luciferase luminescence agonist; series mostly up to 40 µM; further: 0% is about no effect
Outline: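 hPXR-LucHepG2 cells in phenol red-free DMEM with 5% charcoal-stripped FBS, 2000 cells/well, attached 5 h, then exposed 24 h at 37C to compounds; rifampicin as positive agonist control (2.8 nM–92 uM). Luciferase luminescence read.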

[12] = target: Nuclear receptor subfamily 1 group I member 2 (Homo sapiens) (UniProt O75469); experiment: Dual reporter qHTS for antagonist of Pregnane X Receptor (hPXR) against the NCATS DSHEA and TCM libraries: Luminescence Readout (AID 1920060); conditions: hPXR dual reporter cells, luciferase luminescence, antagonist mode; series mostly up to 40 µM; further: 0% is about no effect
Outline: (§3)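 Rifampicin-stimulated (2 uM final) hPXR-luciferase HepG2 cells were treated for 24 h with DSNP/TCM substances. Viability came from CellTiter-Fluor fluorescence, reporter activity from ONE-Glo luminescence.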

[13] = Dual reporter qHTS for antagonist of Pregnane X Receptor (hPXR) against the NCATS DSHEA and TCM libraries: Fluorescence Readout (AID 1920061); conditions: PXR dual reporter cells, antagonist mode; series mostly up to 40 µM; further: 0% is about no effect
Outline: as §3

[14] = measured here: PEO1 parental Z-AUC

Sequence of Nuclear receptor subfamily 1 group I member 2 (Homo sapiens) (O75469 whole entry, looked up): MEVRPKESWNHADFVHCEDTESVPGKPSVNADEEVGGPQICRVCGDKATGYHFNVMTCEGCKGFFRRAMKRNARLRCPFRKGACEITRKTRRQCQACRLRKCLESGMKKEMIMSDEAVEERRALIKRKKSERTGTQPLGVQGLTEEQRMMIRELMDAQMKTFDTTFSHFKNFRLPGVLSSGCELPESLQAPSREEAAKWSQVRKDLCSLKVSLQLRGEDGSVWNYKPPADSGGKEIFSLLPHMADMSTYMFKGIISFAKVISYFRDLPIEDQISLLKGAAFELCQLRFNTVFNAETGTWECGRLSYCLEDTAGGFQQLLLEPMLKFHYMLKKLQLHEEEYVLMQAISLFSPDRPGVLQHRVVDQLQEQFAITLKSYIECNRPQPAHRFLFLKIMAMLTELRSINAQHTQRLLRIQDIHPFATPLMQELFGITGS
Sequence of Cytochrome P450 2C9 (Homo sapiens) (P11712 whole entry, looked up): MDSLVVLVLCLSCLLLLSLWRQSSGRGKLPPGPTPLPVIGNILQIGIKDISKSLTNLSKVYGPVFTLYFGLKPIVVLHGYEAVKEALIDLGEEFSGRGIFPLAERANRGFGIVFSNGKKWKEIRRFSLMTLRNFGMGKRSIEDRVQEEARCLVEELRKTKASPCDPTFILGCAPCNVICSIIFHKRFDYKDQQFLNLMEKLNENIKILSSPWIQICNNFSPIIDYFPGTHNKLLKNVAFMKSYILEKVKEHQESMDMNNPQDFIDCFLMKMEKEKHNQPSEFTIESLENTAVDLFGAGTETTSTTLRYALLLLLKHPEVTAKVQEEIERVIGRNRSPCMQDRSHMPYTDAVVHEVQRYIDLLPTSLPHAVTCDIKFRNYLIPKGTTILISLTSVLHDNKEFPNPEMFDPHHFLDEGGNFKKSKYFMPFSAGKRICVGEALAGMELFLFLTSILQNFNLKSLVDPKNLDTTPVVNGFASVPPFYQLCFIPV
Sequence of Cytochrome P450 2D6 (Homo sapiens) (P10635 whole entry, looked up): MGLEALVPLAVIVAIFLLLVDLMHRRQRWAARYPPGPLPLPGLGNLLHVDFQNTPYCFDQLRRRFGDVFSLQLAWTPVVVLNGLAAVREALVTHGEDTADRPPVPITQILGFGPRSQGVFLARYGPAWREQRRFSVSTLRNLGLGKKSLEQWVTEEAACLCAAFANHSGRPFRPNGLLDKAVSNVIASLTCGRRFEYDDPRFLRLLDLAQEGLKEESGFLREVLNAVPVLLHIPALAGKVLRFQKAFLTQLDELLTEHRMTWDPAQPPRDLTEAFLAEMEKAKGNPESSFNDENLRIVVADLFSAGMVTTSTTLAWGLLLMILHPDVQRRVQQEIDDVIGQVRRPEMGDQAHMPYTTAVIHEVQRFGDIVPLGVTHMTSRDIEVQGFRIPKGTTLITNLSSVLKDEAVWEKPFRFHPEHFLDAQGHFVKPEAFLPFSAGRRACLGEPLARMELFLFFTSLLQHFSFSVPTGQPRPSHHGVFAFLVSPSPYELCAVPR
Sequence of Cytochrome P450 3A4 (Homo sapiens) (P08684 whole entry, looked up, canonical isoform): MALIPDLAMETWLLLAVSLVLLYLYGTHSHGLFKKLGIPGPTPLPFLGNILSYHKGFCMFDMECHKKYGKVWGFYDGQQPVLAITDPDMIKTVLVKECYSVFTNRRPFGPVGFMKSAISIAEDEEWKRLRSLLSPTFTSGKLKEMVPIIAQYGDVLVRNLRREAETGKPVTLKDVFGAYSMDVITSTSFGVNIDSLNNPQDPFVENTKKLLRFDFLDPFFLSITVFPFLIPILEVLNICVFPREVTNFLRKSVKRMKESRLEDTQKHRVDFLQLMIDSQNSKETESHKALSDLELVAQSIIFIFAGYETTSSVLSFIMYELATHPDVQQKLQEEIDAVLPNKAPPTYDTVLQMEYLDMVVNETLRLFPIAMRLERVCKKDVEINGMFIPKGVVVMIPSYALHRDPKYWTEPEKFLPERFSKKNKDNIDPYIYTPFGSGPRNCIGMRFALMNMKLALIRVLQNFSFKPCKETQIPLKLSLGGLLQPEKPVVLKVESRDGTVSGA
Sequence of Cytochrome P450 1A2 (Homo sapiens) (P05177 whole entry, looked up): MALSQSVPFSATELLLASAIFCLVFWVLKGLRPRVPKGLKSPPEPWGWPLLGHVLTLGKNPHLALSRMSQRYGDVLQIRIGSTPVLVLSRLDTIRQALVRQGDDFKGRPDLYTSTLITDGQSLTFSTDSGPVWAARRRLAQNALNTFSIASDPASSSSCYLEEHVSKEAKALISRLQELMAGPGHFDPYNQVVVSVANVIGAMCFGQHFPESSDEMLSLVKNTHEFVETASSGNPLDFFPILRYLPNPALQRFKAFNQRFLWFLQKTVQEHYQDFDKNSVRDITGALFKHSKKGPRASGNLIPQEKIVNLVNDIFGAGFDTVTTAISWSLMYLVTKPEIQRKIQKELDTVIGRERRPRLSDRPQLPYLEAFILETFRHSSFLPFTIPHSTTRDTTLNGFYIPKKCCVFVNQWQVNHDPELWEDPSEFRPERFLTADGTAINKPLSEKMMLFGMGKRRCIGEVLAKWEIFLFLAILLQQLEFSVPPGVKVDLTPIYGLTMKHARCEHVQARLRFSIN
Sequence of Cytochrome P450 2C19 (Homo sapiens) (P33261 whole entry, looked up): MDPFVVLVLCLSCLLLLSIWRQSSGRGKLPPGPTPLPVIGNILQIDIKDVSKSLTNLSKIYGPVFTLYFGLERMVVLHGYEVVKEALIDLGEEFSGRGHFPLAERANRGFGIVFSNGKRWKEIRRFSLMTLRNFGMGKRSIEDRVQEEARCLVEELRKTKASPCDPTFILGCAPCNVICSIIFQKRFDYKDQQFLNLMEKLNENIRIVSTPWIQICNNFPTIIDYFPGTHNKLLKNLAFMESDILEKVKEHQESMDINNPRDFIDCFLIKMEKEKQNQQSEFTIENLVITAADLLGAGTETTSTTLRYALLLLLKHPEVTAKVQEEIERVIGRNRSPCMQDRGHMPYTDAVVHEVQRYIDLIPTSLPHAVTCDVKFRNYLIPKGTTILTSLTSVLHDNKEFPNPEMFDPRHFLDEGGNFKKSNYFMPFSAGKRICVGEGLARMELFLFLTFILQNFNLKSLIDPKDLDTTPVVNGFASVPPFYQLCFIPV

O=C1Nc2ccc(I)cc2/C1=C/c1cc(Br)c(O)c(Br)c1
inactive: Z-AUC [1] 1.3
0.686: Z-AUC ([1]; measured here: PEO4 Z-AUC)
0.638: Z-AUC [1, 14]

CCCCCCCCCCCCCCC[C@H](O)[C@H](N)CO
inactive: outcome [2] | Potency (3D7) | outcome (AA1029) | outcome (AS120) | Potency (ATS189) | outcome (ATS95) | outcome (C2A)

CN(C)S(=O)(=O)c1ccc2c(c1)/C(=C/c1cc3c([nH]1)CCCC3)C(=O)N2
0.277: Z-AUC ([1]; measured here: PEO4 Z-AUC)
inactive: Z-AUC [1] 1.05
0.668: Z-AUC [1, 14]

COc1cc(/C=C(\C#N)C(=O)Nc2nnc(C(F)(F)F)s2)ccc1OCc1ccc(C(F)(F)F)cc1C(F)(F)F
inactive: Z-AUC [1] 0.582
0.483: Z-AUC [1, 14]
0.578: Z-AUC ([1]; measured here: PEO4 Z-AUC)

CC(C)NC[C@H](O)COc1ccc(CC(N)=O)cc1
inactive: outcome [2] | Potency (3D7) | Potency (7G8) | outcome (AA1029) | outcome (AS120) | Potency (ATS189) | outcome (ATS95) | outcome (C2A)

CCCCCCCCCCCCCCCCCCOC[C@H](COP(=O)([O-])OCC[N+](C)(C)C)OC
inactive: outcome [2] | Potency (3D7) | Potency (7G8) | outcome (AA1029) | outcome (AS120) | Potency (ATS189) | outcome (ATS95) | outcome (C2A)

CN1C2CCC1CC(OC(c1ccccc1)c1ccccc1)C2 (configuration not stated)
active: Potency (7G8) 4.47 µM
inactive: outcome [2] | Potency (3D7) | outcome (AS120) | outcome (C2A)

CCCc1c(OCCCOc2ccc(OCC(=O)O)cc2)ccc(C(C)=O)c1O
1.18: Z-AUC ([1]; measured here: PEO4 Z-AUC)
inactive: Z-AUC [1] 1.58
1.27: Z-AUC [1, 14]

CC(O)C(O)[C@H]1CNc2nc(N)[nH]c(=O)c2N1 (some centres not stated)
inactive: outcome [2] | Potency (3D7) | outcome (AA1029) | outcome (AS120) | Potency (ATS189) | outcome (ATS95) | outcome (C2A)

CC1=C(/C=C/C(C)=C/C=C/C(C)=C\C(=O)O)C(C)(C)CCC1
0.115: Z-AUC [1, 14]
inactive: Z-AUC [1] -0.242
0.0344: Z-AUC ([1]; measured here: PEO4 Z-AUC)

C=C1C[C@@]23CC[C@H]4[C@@](C)(CCC[C@@]4(C)C(=O)OC4OC(CO)C(O)C(O)C4O)[C@@H]2CC[C@]1(OC1OC(CO)C(O)C(O)C1OC1OC(CO)C(O)C(O)C1O)C3 (some centres not stated)
inactive: outcome [3] | outcome [4] | outcome [5] | outcome [6] | outcome [7] | outcome [8] | max response [9] 4.65% | outcome [10] | outcome [11] | outcome [12] | outcome [13]

c1ccc(C2CN3CCSC3=N2)cc1 (configuration not stated)
active: Potency (3D7) 11.2 µM | Potency (7G8) 0.794 µM | Potency (ATS189) 5.01 µM

O=C(O)/C=C/c1ccc(O)c(O)c1
inactive: outcome [3] | outcome [4] | outcome [5] | outcome [7] | max response [9] -3.07% | outcome [10] | outcome [12] | outcome [13]

Reference: PubChem BioAssay (NCATS)
